Laboratory results taken from PubChem BioAssay AID624416 (The Scripps Research Institute Molecular Screening Center, 2012).
Hit rate of the full screen: of about 360,000 compounds, about 1,500 (0.42%) were called active. Only a selection was taken, and actives are over-represented in it overall. Values without a mark were called inactive. Rule as the data show it: active = inhibition above about 8.5%; inactive = the rest.

tested on: HIV-1 gp120 / PG9 antibody interaction; test: small molecules engaging PG9 antibody – biochemical, TR-FRET, primary screen (AID 624416); conditions: TR-FRET gp120-PG9 antibody binding; at 6.7 µM; stronger effect = higher value

Question: `COC(=O)C1=C(C)N(Cc2cccc(C(F)(F)F)c2)C(=NCc2ccccc2)NC1c1ccccc1C(F)(F)F` (stereo unspecified) was tested. Which inhibition did it give?
Answer: 0.63%

Question: For `O=C(COc1ccc2c3c(c(=O)oc2c1)CCC3)NC1CCCCC1`, which inhibition is on record?
Answer: -0.41%

Question: How did the inhibition turn out when `Cc1cc(Br)ccc1NC(=O)c1sc2ncn(CC(=O)N3CCN(c4ccccn4)CC3)c(=O)c2c1C` was run?
Answer: 11.3% (active)

Question: How did the inhibition turn out when `CC(OC(=O)c1ccc(-n2cnnn2)cc1)C(=O)NCc1ccccc1` (stereo unspecified) was run?
Answer: 1.87%

Question: For `Cc1nc(NC(=O)CCC(=O)O)sc1C(=O)N(C)C`, which inhibition is on record?
Answer: 0.5%

Question: `CCOc1ccccc1C(=O)N1CCC[C@@H]1C(=O)N1CCC[C@H]1C(=O)NCc1ccccc1` was tested. Which inhibition did it give?
Answer: 2.14%

Question: For `O=S1(=O)c2c(cccc2N2CCCCC2)O[C@H](COCc2ccccc2)CN1C1CC1`, which inhibition is on record?
Answer: -1.69%

Question: How did the inhibition turn out when `CCCCCCCCN1C(=O)[C@@H](CC(=O)N2CCN(C(=O)OCC)CC2)C[C@@]2(C(=O)OC)C1=C[C@H](C1CCCC1)O[C@@H]2C` was run?
Answer: -1.72%

Question: How did the inhibition turn out when `O=C(COC(=O)c1cccc(Cl)c1Cl)NC1CCCCCC1` was run?
Answer: -0.6%

Question: Which inhibition does the source give for `O=C1[C@@H](c2ccccc2)[C@@H](c2ccccc2)N1c1ccccc1` here?
Answer: -1.27%

Question: How did the inhibition turn out when `CCc1c(-c2ccccc2OC)ncn1CCc1ccccc1OC` was run?
Answer: 0.74%

Question: With `COc1cc(N)c(Cl)cc1C(=O)OCC(=O)c1ccc2c(c1)NC(=O)CO2` as the compound, how does the inhibition read?
Answer: -0.01%

Question: For `C[C@@H]1CN([C@H](C)CO)C(=O)CCCn2cc(nn2)CO[C@H]1CN(C)C(=O)Nc1ccc(N2CCCCC2)cc1`, which inhibition is on record?
Answer: -2.61%

Question: How did the inhibition turn out when `Cc1nc2cc(NC(=O)CSc3nc4c(C)cccc4cc3C#N)ccc2s1` was run?
Answer: 16% (active)

Question: `C[C@@H](CN1C2=NC[C@@H](Cc3ccccc3)N2C[C@H]1Cc1ccc(O)cc1)NC(=O)CCC1CCCCC1` was tested. Which inhibition did it give?
Answer: -0.86%

Question: `O=C(NCc1ccccc1)[C@H]1CCCN1C(=O)[C@H]1CCCN1C(=O)c1cc(F)cc(F)c1` was tested. Which inhibition did it give?
Answer: -2.57%

Question: How did the inhibition turn out when `N#Cc1c(-c2cccs2)nc(SCC(=O)c2ccc(Br)cc2)[nH]c1=O` was run?
Answer: 23.5% (active)

Question: For `COc1ccccc1Cc1c(-c2ccc(F)cc2)nc2ccc(C)cn12`, which inhibition is on record?
Answer: 1.73%

Question: `C=CCOc1cccc(C2C(C(=O)c3ccc(C)o3)=C(O)C(=O)N2CCN2CCOCC2)c1` (stereo unspecified) was tested. Which inhibition did it give?
Answer: 2.96%

Question: For `CCCCNC(=O)CSc1nccn1Cc1ccccc1`, which inhibition is on record?
Answer: 2.29%

Question: With `Nc1nc2c(Br)ccc(Br)c2cc1C(=O)NCCc1ccccc1` as the compound, how does the inhibition read?
Answer: 3.73%

Question: Which inhibition does the source give for `CCOc1ccc(C2/C(=C(/O)c3ccc4c(c3)CC(C)O4)C(=O)C(=O)N2CCCn2ccnc2)cc1` (stereo unspecified) here?
Answer: 1.05%

Question: `COc1cccc(NC(=O)N(C)C[C@@H]2OCc3cn(nn3)CCCC(=O)N([C@@H](C)CO)C[C@H]2C)c1` was tested. Which inhibition did it give?
Answer: 0.85%

Question: Which inhibition does the source give for `COC(=O)[C@]12C[C@H](CC(=O)NCc3ccc(C)o3)C(=O)N(CCC3=CCCCC3)C1=C[C@H](C(C)(C)C)O[C@@H]2C` here?
Answer: -1.11%

Question: `CC(C)(C)C(c1nc2ccccc2[nH]1)n1c(Cc2csc3ccccc23)nc2ccccc21` (stereo unspecified) was tested. Which inhibition did it give?
Answer: 3.67%

Question: Which inhibition does the source give for `O=C(NCCc1ccccn1)c1cc(C(=O)C2CCCCC2)c[nH]1` here?
Answer: 10.2% (active)

Question: Which inhibition does the source give for `CCN(CC)S(=O)(=O)c1cc(C(=O)Nc2ccccn2)ccc1C` here?
Answer: -1.5%

Question: With `CCN(CC)S(=O)(=O)c1ccc2[nH]cc(C(=O)NCCc3ccccc3)c(=O)c2c1` as the compound, how does the inhibition read?
Answer: -0.32%

Question: Which inhibition does the source give for `CCOc1cc(C2C(C(=O)c3ccco3)=C(O)C(=O)N2Cc2ccccc2)ccc1O` (stereo unspecified) here?
Answer: 0.36%

Question: With `O=C(OCc1ccccc1F)c1ccc2c(c1)OCCO2` as the compound, how does the inhibition read?
Answer: -1.71%

Question: `O=C(Nc1nnc(-c2ccccc2F)s1)c1ccccc1F` was tested. Which inhibition did it give?
Answer: 13.2% (active)

Question: With `COc1ccc(CCNC(=O)CSc2nnc3ccc(-c4ccncc4)nn23)cc1` as the compound, how does the inhibition read?
Answer: -1.52%

Question: How did the inhibition turn out when `Cc1ccc(-c2cc(C(=O)NCc3cn(C)nc3C)c3cc(Br)ccc3n2)cc1` was run?
Answer: 11.4% (active)

Question: How did the inhibition turn out when `Cc1cc(NCCc2c[nH]c3ccccc23)ccc1Oc1cccnc1` was run?
Answer: 0.39%

Question: For `CSc1nc2c(c(=O)[nH]1)C(c1cccc(Cl)c1Cl)CC(=O)N2` (stereo unspecified), which inhibition is on record?
Answer: -0.61%

Question: For `Cc1nn(C)cc1CNC(=O)Nc1ccc(Cl)cc1`, which inhibition is on record?
Answer: -1.07%

Question: `CCCCCCCCN1C(=O)[C@@H](CC(=O)NCc2ccccc2)C[C@@]2(C(=O)OC)C1=C[C@H](C(C)(C)C)O[C@@H]2C` was tested. Which inhibition did it give?
Answer: -0.73%

Question: Which inhibition does the source give for `COc1ccc(Cl)cc1NC(=O)Cn1nc(-c2ccc(C)cc2)n(C)c1=S` here?
Answer: 11% (active)

Question: With `CCC(C)C(=O)Nc1cc([N+](=O)[O-])ccc1Cl` (stereo unspecified) as the compound, how does the inhibition read?
Answer: -4.15%

Question: With `O=C(NCc1ccc2c(c1)OCO2)c1c(O)nc2sccn2c1=O` as the compound, how does the inhibition read?
Answer: -1.43%

Question: With `CC(=O)c1cc2c(cc1NC(=O)Cn1nc(-c3ccc(F)cc3)ccc1=O)OCO2` as the compound, how does the inhibition read?
Answer: -0.49%

Question: For `O=C(Oc1ccccc1)Oc1ccc2c(c1)oc(=O)c1ccccc12`, which inhibition is on record?
Answer: 28.2% (active)

Question: `COc1ccc(C)cc1NC(=O)CSc1ccc(Cl)cc1` was tested. Which inhibition did it give?
Answer: -1.28%

Question: With `Nc1[nH]c(C(=O)c2ccc(Br)cc2)c(-c2ccc3c(c2)OCO3)c1C(=O)NCCc1c[nH]c2ccccc12` as the compound, how does the inhibition read?
Answer: 0.87%

Question: Which inhibition does the source give for `CC(C)C[C@H](NC(=O)CC1CCCC1)C(=O)N1CCC[C@H]1C(=O)NCc1ccccc1` here?
Answer: -0.84%

Question: Which inhibition does the source give for `Cc1ccc(-n2nc(-c3ccco3)cc2C(=O)NCc2cccnc2)cc1` here?
Answer: 1.7%

Question: `CCOC(=O)C1CSCCS(=O)(=O)N1Cc1ccc(Cl)cc1` (stereo unspecified) was tested. Which inhibition did it give?
Answer: -1.82%

Question: With `CC(C)CNc1cccc2c1S(=O)(=O)N[C@H](CC(C)C)CO2` as the compound, how does the inhibition read?
Answer: -0.01%

Question: For `COc1ccc(Sc2ccc(NC(=O)c3cccc(Cl)c3)cc2C#N)cc1`, which inhibition is on record?
Answer: -1.17%

Question: How did the inhibition turn out when `Nc1nc2c(ncn2[C@@H]2O[C@H](C(=O)N[C@H](Cc3ccccc3)C(=O)NCC3CCCCC3)[C@@H](O)[C@H]2O)c(=O)[nH]1` was run?
Answer: -1.03%

Question: For `C=CC[C@]12C[C@@]3(O[C@H](c4ccc(C(F)(F)F)cc4)N=C3C[C@H](c3ccc(OC)cc3)[C@H]1C)N(C1CCN(Cc3ccccc3)CC1)C2=O`, which inhibition is on record?
Answer: -1.53%

Question: With `CCc1ccc(C(=O)CSc2nnc(C)c(=O)[nH]2)cc1` as the compound, how does the inhibition read?
Answer: -0.93%

Question: How did the inhibition turn out when `COC(=O)C1=C(C)N(Cc2ccccc2C(F)(F)F)C(=NCc2ccc(C(F)(F)F)cc2)NC1c1ccc(F)cc1` (stereo unspecified) was run?
Answer: -2.66%

Question: For `COc1ccc(-c2ccc3c(n2)CCCN3S(=O)(=O)c2ccc(C)cc2)cc1`, which inhibition is on record?
Answer: -0.15%

Question: `COC(=O)c1ccc(NC(=S)NN2CCOCC2)cc1` was tested. Which inhibition did it give?
Answer: -2.64%

Question: `CCCCCCCCN1C(=O)[C@@H](CC(=O)NCc2ccc(C)o2)C[C@@]2(C(=O)OC)C1=C[C@H](C(C)(C)C)O[C@@H]2C` was tested. Which inhibition did it give?
Answer: 0.05%

Question: Which inhibition does the source give for `COC(=O)[C@]12C[C@H](CC(=O)NCCCCc3ccccc3)C(=O)N(Cc3ccc4c(c3)OCO4)C1=C[C@H](C(C)(C)C)O[C@@H]2C` here?
Answer: 1.2%

Question: `O=C(O)CCCCCNc1ncnc2ccc(Br)cc12` was tested. Which inhibition did it give?
Answer: 18.3% (active)

Question: With `CCc1ccc(NC(=O)CSc2nnc(-c3cnccn3)n2Cc2ccco2)cc1` as the compound, how does the inhibition read?
Answer: 14.2% (active)

Question: With `CCc1c(-c2ccccc2)nc(N)c(C#N)c1-c1cccs1` as the compound, how does the inhibition read?
Answer: -2.39%

Question: For `CC1Cc2cc(/C(O)=C3\C(=O)C(=O)N(CCN4CCOCC4)C3c3ccccc3F)ccc2O1` (stereo unspecified), which inhibition is on record?
Answer: 13.2% (active)

Question: How did the inhibition turn out when `O=C(N=C1SC2CS(=O)(=O)CC2N1Cc1ccccc1)c1ccccc1` (stereo unspecified) was run?
Answer: 34% (active)

Question: `COC(=O)[C@]12C[C@H](CC(=O)NCCc3ccccc3OC)C(=O)N(Cc3ccccc3)C1=C[C@H](C(C)C)O[C@@H]2C1CC1` was tested. Which inhibition did it give?
Answer: -0.91%

Question: For `CN(C)C(=O)N1CCN(C(=O)[C@@H](Cc2ccccc2)NC(=O)[C@H]2O[C@@H](n3ccc(N)nc3=O)[C@H](O)[C@@H]2O)CC1`, which inhibition is on record?
Answer: -2.32%

Question: How did the inhibition turn out when `Cc1cc(N2CCN(C(=O)OC(C)(C)C)C[C@H]2C)ccc1N1CCN(Cc2ccccc2)[C@H](C)C1` was run?
Answer: -1.9%

Question: With `CSc1ncccc1C(=O)NCc1ccccc1Cl` as the compound, how does the inhibition read?
Answer: -1.41%

Question: With `NC(=O)c1ncn([C@@H]2O[C@H](C(=O)O)[C@@H](O)[C@H]2O)n1` as the compound, how does the inhibition read?
Answer: -0.47%

Question: With `O=C(NN=Cc1ccco1)C(=O)Nc1ccc(Cl)c([N+](=O)[O-])c1` as the compound, how does the inhibition read?
Answer: -2.26%

Question: Which inhibition does the source give for `CC1CCN(S(=O)(=O)c2ccc3[nH]c(=O)ccc3c2)CC1` here?
Answer: 0.02%

Question: With `Cc1cc2c(cc1C)N1C(=O)c3cc4ccccc4cc3NC(=O)C1C(=O)N2` (stereo unspecified) as the compound, how does the inhibition read?
Answer: 9.79% (active)

Question: How did the inhibition turn out when `CC[C@H](C)[C@H]1CNC(=O)C(=O)N1CC1CCN(CCc2ccc(OC)c(OC)c2)CC1` was run?
Answer: -1.11%

Question: Which inhibition does the source give for `C[C@H](O)[C@@H]1CN2CCc3ccc(-c4ccc5c(c4)OCO5)cc3[C@@H]2C[C@@H]1N(C)C(=O)C1CCCCC1` here?
Answer: 2.47%

Question: How did the inhibition turn out when `CC(=O)Nc1ccc(S(=O)(=O)N2CCN(S(=O)(=O)c3cccs3)CC2)cc1` was run?
Answer: 1.11%

Question: With `CCOC(=O)Cc1csc(NC(=O)CSc2nnc(-c3cccnc3)n2Cc2ccco2)n1` as the compound, how does the inhibition read?
Answer: -0.33%

Question: How did the inhibition turn out when `Cc1cc(C(F)(F)F)nc(SCC(=O)Nc2nccs2)n1` was run?
Answer: 0.14%

Question: Which inhibition does the source give for `O=C(COC(=O)c1cccc(Br)c1)Nc1cccc2c1C(=O)c1ccccc1C2=O` here?
Answer: 12% (active)

Question: With `O=C(C(=O)N1CCC(CNS(=O)(=O)Cc2ccccc2)CC1)c1cc2ccccc2o1` as the compound, how does the inhibition read?
Answer: 0.63%

Question: `N#Cc1ccccc1Sc1ccccc1C(=O)OCC(=O)NC1CCCCC1` was tested. Which inhibition did it give?
Answer: 33% (active)

Question: `COc1ccc(CNC(=O)c2cc(C(=O)C3CC3)c[nH]2)cc1` was tested. Which inhibition did it give?
Answer: -0.91%

Question: For `O=C(N=C1SC2CS(=O)(=O)CC2N1c1ccccc1)c1ccccc1` (stereo unspecified), which inhibition is on record?
Answer: -0.55%

Question: How did the inhibition turn out when `COC(=O)C1=C(C)N(Cc2ccc(C(F)(F)F)cc2)C(=NCc2ccc(C(F)(F)F)cc2)NC1c1cccc(Cl)c1` (stereo unspecified) was run?
Answer: -0.79%
